# Source: PubChem
# VDR inh = blocks the human vitamin D receptor; P11473; VDR-SRC2-3 peptide fluorescence polarization, 2 h; Potency, µM, most hits filed as inhibitors; hit rate 0.93% among 400,000; AID 504847
# Target sequence (P11473 whole entry, looked up): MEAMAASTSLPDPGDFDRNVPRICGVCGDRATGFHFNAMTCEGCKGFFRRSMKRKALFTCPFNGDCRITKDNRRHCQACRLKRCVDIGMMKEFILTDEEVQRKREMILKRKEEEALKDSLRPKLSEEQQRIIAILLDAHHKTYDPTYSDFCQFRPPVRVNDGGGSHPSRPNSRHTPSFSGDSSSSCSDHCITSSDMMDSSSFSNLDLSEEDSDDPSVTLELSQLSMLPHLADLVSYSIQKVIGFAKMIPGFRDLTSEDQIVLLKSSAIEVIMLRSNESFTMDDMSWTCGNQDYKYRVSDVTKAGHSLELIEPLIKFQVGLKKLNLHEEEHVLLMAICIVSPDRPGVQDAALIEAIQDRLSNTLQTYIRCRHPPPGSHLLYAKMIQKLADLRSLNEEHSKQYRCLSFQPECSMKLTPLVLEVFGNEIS
#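 VDR–SRC2-3 interaction, FP format. Cmpds 23 nl via pintool, brief spin, 2 h ambient incubation.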
# JMJD2A Tudor inh = JMJD2A Tudor domain (human) inhibition; Potency, µM (series often up to 114 µM), most hits filed as inhibitors; AlphaScreen JMJD2A-Tudor / H3K4me3 peptide binding; hit rate 4.4% among 390,000; note: nearly all actives have a fitted effect of over 50% in size
# PLK1 PBD inh = PLK1 (human) polo-box domain binding inhibition | Potency, µM, actives largely listed as inhibitors | AID 720504 | hit rate 2.8% among 360,000 | Plk1 PBD binding of FITC phosphopeptide, fluorescence polarization; note: series mostly up to about 57 µM; nearly all actives have a fitted effect of over 65% in size
# HP1b chromo inh = blocks HP1-beta chromodomain binding to methylated histone tails; P83916; AlphaScreen HP1-beta / biotin-H3K9me3 peptide binding; Potency, µM (titrated, usually from 114 µM), usual class: inhibitors; hit rate 0.56% among 390,000; AID 540317; note: nearly all actives have a fitted effect of over 70% in size
# Target sequence (P83916 whole entry, looked up): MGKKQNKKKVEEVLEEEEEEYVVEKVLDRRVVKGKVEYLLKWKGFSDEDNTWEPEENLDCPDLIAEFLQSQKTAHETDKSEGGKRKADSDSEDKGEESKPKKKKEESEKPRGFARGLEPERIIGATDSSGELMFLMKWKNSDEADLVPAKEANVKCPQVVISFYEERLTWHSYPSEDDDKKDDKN
#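 Compound inhibition of the preformed complex between 50 nM HP1-beta and 50 nM biotinylated H3K9me3 peptide was read by AlphaScreen. Buffer was PBS pH 7.4 with 0.01% Tween-20. Incubations ran 30 min at room temperature, with 10 ug/mL donor/acceptor beads.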
# BAZ2B block = BAZ2B (human) inhibition. Q9UIF8. AlphaScreen BAZ2B-H3K14Ac peptide displacement. Potency, µM (top dose mostly 114 µM), usual class: inhibitors. hit rate 4.4% among 360,000. AID 504333; note: nearly all actives have a fitted effect of over 60% in size
#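 Multi-concentration screen (max 110 uM) measuring displacement of acetylated histone H3 peptide from BAZ2B by AlphaScreen, using 50 nM protein, 50 nM peptide and 10 ug/mL streptavidin donor plus Ni-chelate acceptor beads.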
# G9a block = blocks human histone lysine methyltransferase G9a | G9a H3K9 monomethylation, AlphaScreen, 2 h | hit rate 8.8% among 350,000 | AID 504332 | Q96KQ7 | Potency, µM (titrated, usually from 102 µM), hits mostly inhibitors; note: nearly all actives have a fitted effect of over 75% in size
#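 Enzyme 20 nM + cpd, 15 min RT; add b-H3K9 pep 500 nM / SAM 20 uM; 2 h RT; anti-H3K9me1 Ab 0.5 ug/mL + SA donor / anti-rabbit acceptor beads 20 ug/mL each, 10 min; AlphaScreen read.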
# Numbers stand for hits; i = inactive; ? = inconclusive; nt = no result shown; [ ] = another dose, or the depositor's remark. Hits are enriched below; roughly 11% of the tested compounds scored in any of these assays. Calls come from the whole dose curve; as a rule, active = well fitted curve in the direction sought with a large enough effect; inconclusive = small, poorly fitted or top-dose-only effect, or another doubt; inactive = no such curve, though single readings can be large; an effect the other way counts as inactive or inconclusive.
SMILES,VDR inh,JMJD2A Tudor inh,PLK1 PBD inh,HP1b chromo inh,BAZ2B block,G9a block
CC(=O)OCC(NC(=O)C(COCc1ccccc1)NC(=O)OC(C)(C)C)C1OC(n2cc(F)c(=O)[nH]c2=O)C(OC(C)=O)C1OC(C)=O (stereo unspecified),i,i,nt,i,nt,nt
N#Cc1cc2c(nc1SCC(N)=O)CCCCC2,i,i,?,i,i,79µM
CC(OC(=O)c1ccc2c(c1)S(=O)(=O)c1ccccc1C2=O)C(N)=O (stereo unspecified),i,i,i,i,i,45µM
CN(C)CCCNC(=O)C[C@H]1C[C@H](C(=O)N2CCCCC2)[C@@]2(C)c3[nH]c4cc(-c5ccco5)ccc4c3CCN2C1=O,i,?,i,i,nt,nt
C#CCOCCOCCOCCNc1nc(N2CCN(C(=O)[C@H](CCCCN)n3cc([C@@H](N)C(C)CC)nn3)CC2)nc(N2CCN(C(=O)[C@H](CCCCN)n3cc([C@@H](N)CO)nn3)CC2)n1 (stereo partly specified),nt,nt,nt,nt,22µM,?
COc1ccc(CCNC(=O)c2cccc(-n3c(C)nc4cccnc43)c2)cc1OC,i,i,nt,i,i,i
O=C(Cn1cc2c(n1)CCCC2)NCc1cccnc1,i,?,i,i,i,i
COc1ccc([C@H]2[C@H](C(=O)OC(C)(C)C)N3N=Cc4ccccc4C3C23C(=O)c2ccccc2C3=O)c(OC)c1 (stereo partly specified),i,?,i,i,?,?
CC(C)C[C@H]1CN(CCCC[C@@H]2CNC(=O)C(=O)N2CCc2ccccc2)C(=O)C(=O)N1CCC1CCCCC1,nt,nt,i,nt,nt,nt
COc1ccccc1-c1cc(C(=O)Nc2sc3c(c2C#N)CCCC3)no1,79.4µM,i,nt,?,i,3.16µM
O=C(c1ccc(-c2ccccc2)cc1)c1ccc([N+](=O)[O-])cc1,nt,nt,nt,nt,i,56µM
O=c1[nH]c2ccc(NCc3ccc(-c4cccc(Cl)c4)o3)cc2[nH]1,i,i,nt,i,i,?
COCc1cc(=O)[nH]c(SCC(=O)c2ccccc2)n1,i,i,i,i,i,nt
COC(=O)CN1C(=O)CSc2ccc(S(=O)(=O)Nc3ccc(C(C)=O)cc3)cc21,i,i,nt,i,i,i
NS(=O)(=O)c1ccc(N2C(=O)C(=O)/C(=C(/O)c3ccccc3)C2c2ccc(Cl)cc2)cc1 (stereo unspecified),i,i,i,i,i,50.1µM
O=C(Nc1ccc(N2CCCC2)cc1)C(c1ccccc1)c1ccccc1,i,?,i,i,?,31.6µM
Cc1ccc(-n2c(=S)[nH]c3c(oc4ccccc43)c2=O)cc1C,?,i,i,i,i,79.4µM
Cc1ccc2cc(C(c3nnnn3CC3CCCO3)N3CCc4ccccc4C3)c(=O)[nH]c2c1 (stereo unspecified),i,i,i,i,i,?
COC(=O)CNC(=O)C(C)(C)Oc1ccc(Cl)cc1,i,i[11.4 µM],i,i,i,i
COc1ccccc1NC(=O)Cn1nc(-c2ccc(Cl)cc2)c2ccccc2c1=O,i,i,i,i,i,10µM
O=C(Cn1cc2c(n1)CCCCC2)NCc1ccccc1,i,i,30µM,i,i,i
O=C(NCC1CCCO1)C(c1ccc(F)cc1)N(CC1CCCO1)C(=O)c1ccc(-c2ccccc2)[nH]1 (stereo unspecified),i,i,i,i,40µM,nt
Cc1ccc(NC2=C(NCCO)C(=O)c3ccccc3C2=O)cc1,?,50µM,i,?,14µM,11µM
CN(c1cccc(NC(=O)Nc2cccc(Cl)c2)c1)S(C)(=O)=O,i,i,i,i,i,i
Cc1ccc(S(=O)(=O)NCCN2CCOCC2)c(C)c1C,i,i,i,i,i,i
SMILES,VDR inh,JMJD2A Tudor inh,PLK1 PBD inh,HP1b chromo inh,BAZ2B block,G9a block
COc1ccc(NC(=O)C(CC(=O)O)Cc2ccc(C)cc2)cc1 (stereo unspecified),i,i,i,i,i,i[12.7 µM]
O=C(OCC#CCSc1nnc(-c2cccc3ccccc23)o1)c1sc(Cl)c(Cl)c1Cl,nt,i,nt,nt,nt,nt
Cc1nc2c3ccccc3nc(NNC(=O)CCC(=O)NCCN3CCN(c4ccccc4F)CC3)n2n1,i,i,30µM,i,i,i
CC(C)Cn1c(/C=C/c2ccco2)nc2ccccc21,i,i,i,i,i,7.9µM
CCN(CC)S(=O)(=O)c1cc([N+](=O)[O-])ccc1NNC(=O)Nc1ccc(Cl)c(Cl)c1,i,i,i,i,32µM,7.9µM
COc1ccc(CC(=O)Nc2c(C(=O)N3CCN(c4ccccc4F)CC3)oc3ccccc23)cc1OC,i,i,nt,i,i,i
C/C(CC(=O)Nc1ccc(N(C)C)cc1)=N\NC(=O)c1ccc([N+](=O)[O-])cc1Cl,79µM,?,21µM,?,?,45µM
Cc1ccc(C(=O)NCC(=O)OCC(=O)NC(C)C2CC3CCC2C3)cc1 (stereo unspecified),i,i,i,i,i,28µM
N=C1S/C(=C\c2cn[nH]c2-c2ccc(F)cc2)C(=O)N1c1ccccc1F,i,89µM,27µM,i,i,i
COc1ccc2[nH]c(=O)c(CN(C)C(=O)c3cccs3)cc2c1,i,?,?,?,i,i
O=C(OCc1cc(=O)n2c(n1)sc1ccccc12)c1ccc(O)cc1O,i,i,i,i,i,?
S=c1[nH]c2cc(-c3ccccc3)ccc2o1,i,i,?,i,?,10µM
COc1ccc(-c2nn(-c3ccc(C)c(Cl)c3)c3c2cnc2cc(OC)c(OC)cc23)cc1,i,i,nt,i,i,i
c1csc(CNc2nc(-c3ccc4c(c3)OCO4)nc3ccccc23)c1,?,nt,nt,nt,nt,i[0.501 µM]
CCN1C(=O)C(=CC=CN(C)c2ccccc2)SC1=S,nt,nt,i,nt,nt,nt
CC(C)(C)C(=O)NNC(=O)c1cc(C(C)(C)C)nn1Cc1ccccc1,i,i,i,i,i,i
CCOc1ccc(/C(O)=C2/C(=O)C(=O)N(CC3CCCO3)C2c2ccc(C)o2)cc1 (stereo unspecified),i,?,i,i,i,i[12.7 µM]
COc1ccc(NC(=O)c2cc3nc(-c4ccc(C)c(C)c4)cc(C(F)(F)F)n3n2)cc1,i,i,nt,i,i,i
CCN(CC)c1ccc(S(=O)(=O)N2CCOCC2)cc1NC(=O)CNCc1ccccc1,i,89µM,i,?,50µM,?
O=C(Nc1ccc(S(=O)(=O)N2CCOCC2)cc1)c1ccco1,i,i,i,i,i,i[12.7 µM]
CC(=O)OCC1=C(C(=O)O)N2C(=O)C(NC(=O)CCn3nc(C)c(Cl)c3C)C2SC1 (stereo unspecified),i,i,i,i,i,?
CCN(CC(=O)Nc1ccc(NC(C)=O)cc1)C(=O)c1cccnc1Sc1ccc(C)c(C)c1,i,i,i,i,i,50µM
Cc1ccc(C(=O)N2CCCCCC2)cc1S(=O)(=O)Nc1ccccc1,i,i,i,i,i,nt
CCCCNC(=O)CSc1nc(CCC)nc2ccccc12,i,i,i,i,i,i
CC(=O)c1ccc(NC(=O)c2ccc3c(c2)N(Cc2cccc(Cl)c2)C(=O)c2ccccc2S3(=O)=O)cc1,i,i,nt,i,i,i
CC1=NN(c2ccccc2)C(=O)/C1=C/c1cc2cc(C)ccc2nc1N1CCCCC1,nt,nt,nt,nt,8.91µM,i[0.0925 µM]
